# Source: ChEMBL document CHEMBL1961873, “Compounds: GSK PKIS; Assays: Nanosyn kinase panel” (2012)
# Experiments:
# [1] = biological target: T1, Inhibitor of nuclear factor kappa-B kinase subunit epsilon (Homo sapiens) (UniProt Q14164); details: at 1 µM;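 further: reported values are averaged percent inhibition figures against human IKKε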
# T1 sequence (whole entry): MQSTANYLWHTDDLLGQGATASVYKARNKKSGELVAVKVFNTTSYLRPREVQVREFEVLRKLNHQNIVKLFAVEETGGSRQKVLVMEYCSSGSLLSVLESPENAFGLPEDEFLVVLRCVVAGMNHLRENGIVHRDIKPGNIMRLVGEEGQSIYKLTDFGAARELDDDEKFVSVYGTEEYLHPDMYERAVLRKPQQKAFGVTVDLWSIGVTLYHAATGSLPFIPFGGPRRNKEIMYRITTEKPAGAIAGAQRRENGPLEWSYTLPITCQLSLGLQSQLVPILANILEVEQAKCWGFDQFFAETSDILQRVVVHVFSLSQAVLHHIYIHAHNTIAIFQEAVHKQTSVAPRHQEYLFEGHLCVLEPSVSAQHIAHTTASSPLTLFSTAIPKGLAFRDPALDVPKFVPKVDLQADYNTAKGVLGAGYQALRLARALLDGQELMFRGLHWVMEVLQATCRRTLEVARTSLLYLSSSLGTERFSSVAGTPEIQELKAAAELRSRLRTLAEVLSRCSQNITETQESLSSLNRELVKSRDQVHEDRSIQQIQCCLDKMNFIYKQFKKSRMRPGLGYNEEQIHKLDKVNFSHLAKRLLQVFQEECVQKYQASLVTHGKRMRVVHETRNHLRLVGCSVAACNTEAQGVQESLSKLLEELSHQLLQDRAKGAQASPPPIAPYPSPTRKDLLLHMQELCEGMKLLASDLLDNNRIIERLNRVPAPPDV
# [2] = biological target: T2, Serine/threonine-protein kinase Nek1 (Homo sapiens) (UniProt Q96PY6); details: at 0.1 µM
# T2 sequence (whole entry): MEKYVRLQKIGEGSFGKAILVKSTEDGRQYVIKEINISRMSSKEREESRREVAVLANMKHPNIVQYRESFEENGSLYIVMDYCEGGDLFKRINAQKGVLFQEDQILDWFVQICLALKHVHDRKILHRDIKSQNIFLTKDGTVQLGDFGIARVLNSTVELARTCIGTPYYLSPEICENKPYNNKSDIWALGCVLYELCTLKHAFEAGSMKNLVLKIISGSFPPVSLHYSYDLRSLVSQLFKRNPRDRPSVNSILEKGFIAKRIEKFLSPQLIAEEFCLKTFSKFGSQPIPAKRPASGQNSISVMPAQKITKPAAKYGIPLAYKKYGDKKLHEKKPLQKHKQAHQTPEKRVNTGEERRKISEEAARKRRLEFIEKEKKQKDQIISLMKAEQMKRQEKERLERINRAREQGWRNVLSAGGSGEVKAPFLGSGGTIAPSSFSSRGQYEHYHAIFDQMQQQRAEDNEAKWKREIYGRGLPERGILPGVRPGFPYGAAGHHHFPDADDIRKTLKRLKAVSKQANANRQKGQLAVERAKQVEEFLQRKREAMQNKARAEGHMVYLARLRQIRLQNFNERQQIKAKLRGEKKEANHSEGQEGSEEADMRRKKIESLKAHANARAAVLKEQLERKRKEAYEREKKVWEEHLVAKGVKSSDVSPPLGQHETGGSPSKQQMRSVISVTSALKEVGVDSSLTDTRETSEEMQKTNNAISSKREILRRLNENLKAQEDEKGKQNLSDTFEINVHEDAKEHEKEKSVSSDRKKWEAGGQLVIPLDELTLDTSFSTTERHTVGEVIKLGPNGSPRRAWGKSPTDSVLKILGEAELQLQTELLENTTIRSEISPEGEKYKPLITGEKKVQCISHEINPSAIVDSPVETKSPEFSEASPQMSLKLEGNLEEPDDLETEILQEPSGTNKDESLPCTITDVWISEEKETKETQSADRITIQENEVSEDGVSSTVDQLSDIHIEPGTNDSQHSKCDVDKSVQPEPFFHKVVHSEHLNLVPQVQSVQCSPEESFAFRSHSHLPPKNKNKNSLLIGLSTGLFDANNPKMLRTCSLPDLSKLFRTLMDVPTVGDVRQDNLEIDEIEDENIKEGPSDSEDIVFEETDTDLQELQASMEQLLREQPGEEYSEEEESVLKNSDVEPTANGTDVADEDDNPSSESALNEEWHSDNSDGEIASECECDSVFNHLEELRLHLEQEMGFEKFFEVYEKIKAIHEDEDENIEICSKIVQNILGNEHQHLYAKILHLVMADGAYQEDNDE
# [3] = biological target: T2, Serine/threonine-protein kinase Nek1 (Homo sapiens); details: at 1 µM
# [4] = biological target: T3, Serine/threonine-protein kinase Nek2 (Homo sapiens) (UniProt P51955); details: at 0.1 µM
# T3 sequence (whole entry): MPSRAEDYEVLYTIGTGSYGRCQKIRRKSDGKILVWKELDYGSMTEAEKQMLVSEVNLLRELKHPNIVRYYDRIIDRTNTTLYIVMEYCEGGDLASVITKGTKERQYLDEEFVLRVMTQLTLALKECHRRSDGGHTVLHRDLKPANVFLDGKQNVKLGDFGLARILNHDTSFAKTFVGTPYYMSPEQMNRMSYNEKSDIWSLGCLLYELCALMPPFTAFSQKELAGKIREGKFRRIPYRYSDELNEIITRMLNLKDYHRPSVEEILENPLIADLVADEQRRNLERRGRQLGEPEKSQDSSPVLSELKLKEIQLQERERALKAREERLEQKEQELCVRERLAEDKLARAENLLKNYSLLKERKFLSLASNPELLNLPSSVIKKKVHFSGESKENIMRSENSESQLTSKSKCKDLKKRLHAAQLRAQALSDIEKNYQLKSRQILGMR
# [5] = biological target: T3, Serine/threonine-protein kinase Nek2 (Homo sapiens); details: at 1 µM
# [6] = biological target: Serine/threonine-protein kinase Nek6 (Homo sapiens) (UniProt Q9HC98); details: at 0.1 µM
# Sequence of Serine/threonine-protein kinase Nek6 (Homo sapiens) (Q9HC98 whole entry): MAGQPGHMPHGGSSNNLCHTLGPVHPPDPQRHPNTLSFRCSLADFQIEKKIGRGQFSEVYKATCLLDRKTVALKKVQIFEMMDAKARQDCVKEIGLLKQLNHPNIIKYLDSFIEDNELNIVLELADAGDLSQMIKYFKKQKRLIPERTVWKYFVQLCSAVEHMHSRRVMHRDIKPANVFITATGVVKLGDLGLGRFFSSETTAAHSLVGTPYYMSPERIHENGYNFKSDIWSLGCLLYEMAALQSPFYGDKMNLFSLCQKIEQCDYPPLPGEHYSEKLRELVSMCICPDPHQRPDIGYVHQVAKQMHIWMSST
# [7] = biological target: Serine/threonine-protein kinase Nek6 (Homo sapiens) (UniProt Q9HC98); details: at 1 µM
# [8] = biological target: Serine/threonine-protein kinase Nek7 (Homo sapiens) (UniProt Q8TDX7); details: at 0.1 µM
# Sequence of Serine/threonine-protein kinase Nek7 (Homo sapiens) (Q8TDX7 whole entry, looked up): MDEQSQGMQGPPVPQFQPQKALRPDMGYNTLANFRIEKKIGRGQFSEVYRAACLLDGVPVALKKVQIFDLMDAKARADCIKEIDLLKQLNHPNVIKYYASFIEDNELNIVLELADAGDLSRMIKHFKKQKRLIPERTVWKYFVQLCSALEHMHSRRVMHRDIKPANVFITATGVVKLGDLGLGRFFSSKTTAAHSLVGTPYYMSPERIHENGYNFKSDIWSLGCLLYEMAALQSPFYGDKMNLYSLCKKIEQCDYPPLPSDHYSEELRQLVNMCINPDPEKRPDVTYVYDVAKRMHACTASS
# [9] = biological target: Serine/threonine-protein kinase Nek7 (Homo sapiens) (UniProt Q8TDX7); details: at 1 µM
# [10] = biological target: T4, Serine/threonine-protein kinase Nek9 (Homo sapiens) (UniProt Q8TD19); details: at 1 µM
# T4 sequence (whole entry): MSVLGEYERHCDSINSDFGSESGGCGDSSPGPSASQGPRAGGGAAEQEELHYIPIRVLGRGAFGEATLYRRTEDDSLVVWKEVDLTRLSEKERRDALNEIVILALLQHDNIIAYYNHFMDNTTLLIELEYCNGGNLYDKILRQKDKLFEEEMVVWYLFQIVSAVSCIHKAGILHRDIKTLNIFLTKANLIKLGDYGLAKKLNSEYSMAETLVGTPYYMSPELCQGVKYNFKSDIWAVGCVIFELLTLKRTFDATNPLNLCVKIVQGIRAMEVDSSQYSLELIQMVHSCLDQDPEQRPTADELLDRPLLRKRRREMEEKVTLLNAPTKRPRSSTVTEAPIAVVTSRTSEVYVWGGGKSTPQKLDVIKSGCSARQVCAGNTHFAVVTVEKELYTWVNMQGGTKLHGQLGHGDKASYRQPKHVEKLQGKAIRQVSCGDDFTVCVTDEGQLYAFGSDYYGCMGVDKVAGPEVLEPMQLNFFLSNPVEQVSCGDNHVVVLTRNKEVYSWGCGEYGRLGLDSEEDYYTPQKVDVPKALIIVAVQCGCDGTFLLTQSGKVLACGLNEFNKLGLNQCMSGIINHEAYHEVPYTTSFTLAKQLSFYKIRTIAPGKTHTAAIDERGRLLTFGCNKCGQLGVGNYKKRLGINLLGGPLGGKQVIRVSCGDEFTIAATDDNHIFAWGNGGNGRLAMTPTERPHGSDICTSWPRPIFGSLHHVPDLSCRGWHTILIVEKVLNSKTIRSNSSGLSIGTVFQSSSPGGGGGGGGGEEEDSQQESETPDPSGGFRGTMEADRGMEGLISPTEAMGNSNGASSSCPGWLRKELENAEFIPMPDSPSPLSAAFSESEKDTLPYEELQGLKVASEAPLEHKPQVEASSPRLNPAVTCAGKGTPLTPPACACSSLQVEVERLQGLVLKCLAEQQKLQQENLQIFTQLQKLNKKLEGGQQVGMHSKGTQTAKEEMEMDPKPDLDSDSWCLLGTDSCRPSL
# [11] = biological target: Serine/threonine-protein kinase PLK1 (Homo sapiens) (UniProt P53350); details: at 0.1 µM
# Sequence of Serine/threonine-protein kinase PLK1 (Homo sapiens) (P53350 whole entry): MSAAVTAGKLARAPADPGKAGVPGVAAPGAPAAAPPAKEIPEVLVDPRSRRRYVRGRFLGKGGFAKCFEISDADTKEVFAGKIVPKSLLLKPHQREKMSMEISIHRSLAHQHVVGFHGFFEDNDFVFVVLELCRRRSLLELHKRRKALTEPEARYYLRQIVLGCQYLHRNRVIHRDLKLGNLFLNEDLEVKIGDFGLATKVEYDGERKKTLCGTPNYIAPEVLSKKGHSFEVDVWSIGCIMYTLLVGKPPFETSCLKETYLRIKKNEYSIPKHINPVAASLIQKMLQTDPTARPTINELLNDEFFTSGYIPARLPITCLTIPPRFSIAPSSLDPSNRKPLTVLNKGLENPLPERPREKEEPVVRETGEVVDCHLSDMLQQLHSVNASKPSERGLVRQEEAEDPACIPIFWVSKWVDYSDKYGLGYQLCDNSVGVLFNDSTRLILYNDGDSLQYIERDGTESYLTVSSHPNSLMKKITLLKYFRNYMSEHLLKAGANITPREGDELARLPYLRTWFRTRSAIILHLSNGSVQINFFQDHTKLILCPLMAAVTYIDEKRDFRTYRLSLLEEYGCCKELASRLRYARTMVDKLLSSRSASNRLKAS
# [12] = biological target: Serine/threonine-protein kinase PLK1 (Homo sapiens) (UniProt P53350); details: at 1 µM
# [13] = biological target: T5, Dual specificity protein kinase TTK (Homo sapiens) (UniProt P33981); details: at 0.1 µM
# T5 sequence (whole entry): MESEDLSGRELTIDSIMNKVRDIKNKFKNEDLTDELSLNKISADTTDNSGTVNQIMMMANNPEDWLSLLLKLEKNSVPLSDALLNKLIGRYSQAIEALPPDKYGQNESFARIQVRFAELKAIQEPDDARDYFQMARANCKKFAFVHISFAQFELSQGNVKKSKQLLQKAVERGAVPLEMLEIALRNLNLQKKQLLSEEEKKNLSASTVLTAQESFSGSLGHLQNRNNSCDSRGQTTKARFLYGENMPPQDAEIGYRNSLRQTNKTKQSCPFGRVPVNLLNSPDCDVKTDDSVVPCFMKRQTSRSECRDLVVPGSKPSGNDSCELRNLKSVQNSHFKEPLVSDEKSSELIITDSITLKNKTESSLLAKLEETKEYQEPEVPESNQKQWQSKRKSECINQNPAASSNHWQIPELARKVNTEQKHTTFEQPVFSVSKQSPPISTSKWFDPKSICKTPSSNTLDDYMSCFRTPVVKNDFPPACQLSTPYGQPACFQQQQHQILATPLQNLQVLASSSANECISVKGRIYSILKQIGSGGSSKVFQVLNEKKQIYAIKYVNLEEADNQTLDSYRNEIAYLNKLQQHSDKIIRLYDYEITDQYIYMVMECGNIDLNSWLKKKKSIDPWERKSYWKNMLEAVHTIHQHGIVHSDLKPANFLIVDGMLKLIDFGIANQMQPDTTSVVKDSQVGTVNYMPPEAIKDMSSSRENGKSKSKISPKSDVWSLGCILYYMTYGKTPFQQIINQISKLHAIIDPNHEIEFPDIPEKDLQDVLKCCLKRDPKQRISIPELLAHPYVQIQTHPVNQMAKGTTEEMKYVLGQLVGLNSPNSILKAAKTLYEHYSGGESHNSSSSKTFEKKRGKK
# [14] = system: T6, Receptor-type tyrosine-protein kinase FLT3 (Homo sapiens), P36888 [D835Y]; details: at 1 µM
# T6 sequence (whole entry): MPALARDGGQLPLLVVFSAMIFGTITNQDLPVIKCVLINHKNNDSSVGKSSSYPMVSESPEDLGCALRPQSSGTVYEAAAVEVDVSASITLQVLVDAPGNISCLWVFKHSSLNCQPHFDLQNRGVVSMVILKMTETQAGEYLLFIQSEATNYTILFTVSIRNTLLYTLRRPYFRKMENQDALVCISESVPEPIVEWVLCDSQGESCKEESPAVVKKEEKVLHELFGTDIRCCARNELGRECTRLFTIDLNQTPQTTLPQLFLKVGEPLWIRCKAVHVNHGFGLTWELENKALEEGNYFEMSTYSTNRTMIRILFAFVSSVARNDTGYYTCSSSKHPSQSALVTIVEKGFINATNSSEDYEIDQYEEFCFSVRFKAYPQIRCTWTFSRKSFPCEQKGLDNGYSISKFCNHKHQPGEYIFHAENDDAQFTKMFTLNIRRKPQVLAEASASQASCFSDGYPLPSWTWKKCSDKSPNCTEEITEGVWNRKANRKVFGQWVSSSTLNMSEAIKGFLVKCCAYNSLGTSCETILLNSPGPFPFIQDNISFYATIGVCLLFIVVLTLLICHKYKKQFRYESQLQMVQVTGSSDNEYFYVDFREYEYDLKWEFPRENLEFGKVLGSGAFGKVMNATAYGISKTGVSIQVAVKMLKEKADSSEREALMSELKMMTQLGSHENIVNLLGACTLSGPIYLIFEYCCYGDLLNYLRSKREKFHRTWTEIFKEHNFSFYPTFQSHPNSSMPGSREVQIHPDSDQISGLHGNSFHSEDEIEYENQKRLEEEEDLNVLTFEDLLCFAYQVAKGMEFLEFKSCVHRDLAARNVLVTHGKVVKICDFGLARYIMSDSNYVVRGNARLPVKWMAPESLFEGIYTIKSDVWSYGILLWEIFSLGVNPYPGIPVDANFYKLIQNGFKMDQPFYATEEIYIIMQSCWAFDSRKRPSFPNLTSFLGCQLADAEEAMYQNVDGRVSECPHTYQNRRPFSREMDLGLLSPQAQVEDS
# [15] = biological target: Vascular endothelial growth factor receptor 3 (Homo sapiens) (UniProt P35916); details: at 0.1 µM
# Sequence of Vascular endothelial growth factor receptor 3 (Homo sapiens) (P35916 whole entry): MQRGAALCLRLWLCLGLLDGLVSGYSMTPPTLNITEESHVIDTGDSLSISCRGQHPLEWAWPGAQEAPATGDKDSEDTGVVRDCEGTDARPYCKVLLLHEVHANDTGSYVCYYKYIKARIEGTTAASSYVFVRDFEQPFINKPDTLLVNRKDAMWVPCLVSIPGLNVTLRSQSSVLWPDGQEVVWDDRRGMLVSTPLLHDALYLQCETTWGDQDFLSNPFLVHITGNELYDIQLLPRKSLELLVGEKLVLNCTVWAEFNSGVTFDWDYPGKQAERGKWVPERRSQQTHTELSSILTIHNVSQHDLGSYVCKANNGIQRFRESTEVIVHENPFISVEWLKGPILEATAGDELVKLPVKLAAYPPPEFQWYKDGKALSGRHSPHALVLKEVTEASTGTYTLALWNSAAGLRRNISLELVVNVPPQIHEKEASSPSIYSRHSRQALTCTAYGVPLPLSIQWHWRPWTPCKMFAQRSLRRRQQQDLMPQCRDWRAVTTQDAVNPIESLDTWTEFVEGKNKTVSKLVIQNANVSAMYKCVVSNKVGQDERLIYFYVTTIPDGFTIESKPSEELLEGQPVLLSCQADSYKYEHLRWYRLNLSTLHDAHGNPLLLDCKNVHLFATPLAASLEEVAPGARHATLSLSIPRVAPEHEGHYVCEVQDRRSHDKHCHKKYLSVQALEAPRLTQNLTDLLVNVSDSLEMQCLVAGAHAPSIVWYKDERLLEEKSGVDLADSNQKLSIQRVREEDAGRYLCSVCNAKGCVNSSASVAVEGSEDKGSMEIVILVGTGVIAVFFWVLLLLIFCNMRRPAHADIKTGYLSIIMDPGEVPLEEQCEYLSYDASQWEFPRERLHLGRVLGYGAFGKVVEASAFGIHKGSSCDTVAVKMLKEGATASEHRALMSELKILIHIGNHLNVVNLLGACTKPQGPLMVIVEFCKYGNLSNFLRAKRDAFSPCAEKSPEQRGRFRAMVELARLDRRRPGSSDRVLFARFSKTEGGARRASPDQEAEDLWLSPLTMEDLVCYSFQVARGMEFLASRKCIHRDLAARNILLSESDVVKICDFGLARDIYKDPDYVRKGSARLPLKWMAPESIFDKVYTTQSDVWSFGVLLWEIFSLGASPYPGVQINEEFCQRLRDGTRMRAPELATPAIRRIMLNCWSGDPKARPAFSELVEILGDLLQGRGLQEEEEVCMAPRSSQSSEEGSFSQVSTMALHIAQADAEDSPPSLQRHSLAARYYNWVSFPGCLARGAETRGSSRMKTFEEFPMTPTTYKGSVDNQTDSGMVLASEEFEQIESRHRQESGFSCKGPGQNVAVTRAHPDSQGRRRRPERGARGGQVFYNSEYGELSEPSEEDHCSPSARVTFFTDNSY
# [16] = biological target: Vascular endothelial growth factor receptor 3 (Homo sapiens) (UniProt P35916); details: at 1 µM
# [17] = biological target: Macrophage colony-stimulating factor 1 receptor (Homo sapiens) (UniProt P07333); details: at 0.1 µM
# Sequence of Macrophage colony-stimulating factor 1 receptor (Homo sapiens) (P07333 whole entry): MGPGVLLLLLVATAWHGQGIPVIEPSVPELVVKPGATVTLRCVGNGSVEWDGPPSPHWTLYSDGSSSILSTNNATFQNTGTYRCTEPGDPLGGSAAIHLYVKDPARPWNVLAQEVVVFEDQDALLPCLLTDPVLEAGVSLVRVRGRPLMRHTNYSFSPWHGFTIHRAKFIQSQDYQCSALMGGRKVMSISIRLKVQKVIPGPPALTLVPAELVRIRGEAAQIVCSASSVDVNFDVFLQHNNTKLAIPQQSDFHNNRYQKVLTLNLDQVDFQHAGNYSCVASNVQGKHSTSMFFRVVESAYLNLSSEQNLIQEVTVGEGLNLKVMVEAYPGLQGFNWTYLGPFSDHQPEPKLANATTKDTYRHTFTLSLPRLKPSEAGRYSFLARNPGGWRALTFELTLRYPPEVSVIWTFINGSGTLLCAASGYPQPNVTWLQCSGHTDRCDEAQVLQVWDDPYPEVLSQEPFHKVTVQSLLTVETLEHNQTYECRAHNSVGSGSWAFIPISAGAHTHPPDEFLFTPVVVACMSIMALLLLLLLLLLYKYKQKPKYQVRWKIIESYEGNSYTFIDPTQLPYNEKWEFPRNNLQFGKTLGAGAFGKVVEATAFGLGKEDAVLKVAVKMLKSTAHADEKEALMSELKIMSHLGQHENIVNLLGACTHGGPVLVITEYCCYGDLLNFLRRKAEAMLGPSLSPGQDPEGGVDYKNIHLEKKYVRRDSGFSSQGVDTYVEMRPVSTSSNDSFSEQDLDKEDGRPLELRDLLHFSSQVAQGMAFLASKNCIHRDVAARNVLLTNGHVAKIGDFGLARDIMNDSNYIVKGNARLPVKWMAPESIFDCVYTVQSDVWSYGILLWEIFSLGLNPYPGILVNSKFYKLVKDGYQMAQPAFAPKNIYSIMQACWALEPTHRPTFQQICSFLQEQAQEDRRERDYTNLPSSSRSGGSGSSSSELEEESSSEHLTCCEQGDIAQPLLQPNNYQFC
# [18] = biological target: Macrophage colony-stimulating factor 1 receptor (Homo sapiens) (UniProt P07333); details: at 1 µM
# [19] = biological target: Tyrosine-protein kinase Fyn (Homo sapiens) (UniProt P06241); details: at 0.1 µM
# Sequence of Tyrosine-protein kinase Fyn (Homo sapiens) (P06241 2-537 limits assumed): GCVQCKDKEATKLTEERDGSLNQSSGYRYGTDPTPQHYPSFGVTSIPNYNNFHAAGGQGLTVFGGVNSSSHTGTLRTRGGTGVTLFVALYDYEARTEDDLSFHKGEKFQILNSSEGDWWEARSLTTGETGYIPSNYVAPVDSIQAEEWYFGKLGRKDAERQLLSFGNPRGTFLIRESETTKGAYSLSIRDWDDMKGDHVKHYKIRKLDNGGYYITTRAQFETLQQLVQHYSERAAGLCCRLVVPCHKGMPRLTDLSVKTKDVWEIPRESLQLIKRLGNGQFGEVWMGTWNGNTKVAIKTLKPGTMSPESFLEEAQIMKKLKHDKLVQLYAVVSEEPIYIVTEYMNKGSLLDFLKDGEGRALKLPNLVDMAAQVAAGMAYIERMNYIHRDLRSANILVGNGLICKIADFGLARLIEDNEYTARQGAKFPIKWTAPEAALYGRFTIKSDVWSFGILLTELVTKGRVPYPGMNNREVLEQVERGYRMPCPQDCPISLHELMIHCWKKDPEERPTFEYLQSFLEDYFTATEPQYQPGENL
# [20] = biological target: T4, Serine/threonine-protein kinase Nek9 (Homo sapiens); details: at 0.1 µM
structure (smiles),measurement,setting,value
CCn1c(-c2nonc2N)nc2c(C#CCN)ncc(OCCCN)c21,inhibition,[1],2.04%
same,inhibition,[2],-2.66%
same,inhibition,[3],-3.17%
same,inhibition,[4],-4.61%
same,inhibition,[5],-4.57%
same,inhibition,[6],-0.99%
same,inhibition,[7],-1.85%
same,inhibition,[8],-5.43%
same,inhibition,[9],-9.67%
same,inhibition,[10],-9.04%
same,inhibition,[11],-5.66%
same,inhibition,[12],-6.34%
same,inhibition,[13],-4.74%
same,inhibition,[14],7.13%
same,inhibition,[15],-2.4%
same,inhibition,[16],1.59%
same,inhibition,[17],-1.23%
same,inhibition,[18],0.9%
same,inhibition,[19],0.54%
CCn1c(-c2nonc2N)nc2c(C#CC(C)(C)O)ncc(OC[C@@H]3CCCN3)c21,inhibition,[1],98.7%
same,inhibition,[2],0.01%
same,inhibition,[3],0.55%
same,inhibition,[4],0.12%
same,inhibition,[5],0.91%
same,inhibition,[6],1.04%
same,inhibition,[7],0.79%
same,inhibition,[8],-0.99%
same,inhibition,[9],-0.58%
same,inhibition,[20],-1.1%
same,inhibition,[10],0.02%
same,inhibition,[11],-0.2%
same,inhibition,[12],-3.86%
same,inhibition,[13],4.43%
same,inhibition,[14],-3.96%
same,inhibition,[15],4.88%
same,inhibition,[16],33.9%
same,inhibition,[17],-2.54%
same,inhibition,[18],1.4%
same,inhibition,[19],0.24%
